The text below walks through data of PubChem BioAssay (NCATS).

Assay in all cases: qHTS profiling for inhibitors of Plasmodium falciparum proliferation (AID 504749); note: nearly all actives have a fitted effect of over 60% in size
What all share (conditions): P. falciparum in erythrocytes, SYBR Green DNA, 72 h; series mostly up to 28.7 µM
For orientation: In qHTS, concentration-response curves come from the screen itself.

Assay [1] has as its system DIV17. The method, boiled down:
(§1)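 P. falciparum-infected erythrocytes (0.3% parasitemia, 2.5% hematocrit) incubated with compound 72 h at 37 C, 5% CO2. Parasite DNA detected by SYBR Green after lysis, overnight at room temperature; normalised to 0.29 uM artemisinin and DMSO.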

Assay [2] relates to DIV30. The essentials: as §1
Assay [3] concerns Dd2. The essentials: as §1
In assay [4] the test system is ECU. The method, boiled down:
as §1

In assay [5] the test system is FAB9. The method, boiled down: as §1
Assay [6] has as its system GB4. The essentials: as §1
The test system of assay [7] is HB3. The essentials: as §1
Assay [8] has as its system ICS. The method, boiled down: as §1
The subject of assay [9] is JCK. The method, boiled down:
as §1

Assay [10] deals with N140. The essentials:
as §1

The subject of assay [11] is P93_24. The method, boiled down:
as §1

The test system of assay [12] is P94_40. The method, boiled down:
as §1

In assay [13] the test system is PAD. The essentials: as §1
Assay [14] relates to PC15. The essentials:
as §1

Assay [15] deals with PC26. The method, boiled down:
as §1

Assay [16] has as its system PC49. The method, boiled down:
as §1

The test system of assay [17] is SC27B. The method, boiled down:
as §1

The test system of assay [18] is TAB109. The method, boiled down:
as §1

For assay [19], the system named is TAB113. The essentials: as §1
Assay [20] relates to TAB165. The method, boiled down:
as §1

Molecules are shown by their SMILES. Records with an inconclusive call do not appear. Calls of active or inactive are those of the source. Calls come from the whole dose curve; as a rule, active = well fitted inhibition curve with a large enough effect; inconclusive = small, poorly fitted or top-dose-only effect; inactive = flat fitted curve, though single readings scatter.
Potency is the fitted concentration of half-maximal effect.

As for `COc1cc(C(=O)NCc2ccc(OCCN(C)C)cc2)cc(OC)c1OC`, the Potency entry in [1], in assay [2], in assay [3], in assay [4], in assay [5] and in assay [6] was “inactive” throughout. Besides, the Potency result in assay [7], in assay [8], in [9], in assay [10], in assay [11] and in [12] was “inactive” each time. For the same compound, the Potency result in [13], in assay [14], in assay [15], in [16], in [17] and in [18] was “inactive” in each case. The Potency result in assay [19] and in assay [20] was “inactive” throughout.

In the case of `CNCCc1ccccn1`, the Potency result in assay [1], in [2], in [3], in assay [4], in assay [5] and in assay [6] was “inactive” throughout. In addition, the Potency entry in [7], in assay [8], in [9], in [10], in assay [11] and in [12] was “inactive” in each case. Further, the Potency entry in [13], in assay [14], in assay [15], in [16], in assay [17] and in [18] was “inactive” throughout. For the same compound, the Potency result in assay [19] and in assay [20] was “inactive” in each case.

As for `COc1cc(C(=O)N2CCCCCCC2)cc(OC)c1OC`, the Potency entry in assay [1], in assay [2], in [3], in [4], in assay [5] and in assay [6] was “inactive” in each case. Besides, the Potency entry in assay [7], in assay [8], in assay [9], in [10], in [11] and in assay [12] was “inactive” in each case. In addition, the Potency result in assay [13], in assay [14], in assay [15], in assay [16], in [17] and in assay [18] was “inactive” throughout. The Potency entry in assay [19] and in [20] was “inactive” in each case.

With `FC(F)(F)C(F)(F)C(F)(F)C(F)(F)C(F)(F)C(F)(F)C(F)(F)C(F)(F)Br`, the Potency entry in [1], in [2], in [3], in [4], in assay [5] and in assay [6] was “inactive” throughout. Besides, the Potency entry in [7], in [8], in [9], in assay [10], in assay [11] and in [12] was “inactive” throughout. The Potency entry in assay [13], in assay [14], in [15], in [16], in [17] and in assay [18] was “inactive” each time. Also, the Potency entry in assay [19] and in assay [20] was “inactive” in each case.

As to `CCOC(=O)[C@H](CCc1ccccc1)N[C@@H](C)C(=O)N1[C@H](C(=O)O)C[C@H]2CCCC[C@@H]21`, the Potency entry in assay [1], in assay [2], in [3], in assay [4], in [5] and in assay [6] was “inactive” each time. For the same compound, the Potency entry in assay [7], in assay [8], in assay [9], in [10], in [11] and in [12] was “inactive” in each case. Moreover, the Potency result in assay [13], in assay [14], in assay [15], in assay [16], in [17] and in assay [18] was “inactive” each time. Further, the Potency entry in assay [19] and in assay [20] was “inactive” in each case.

For the compound `CC(=O)NO`, the Potency entry in assay [1], in assay [2], in assay [3], in assay [4], in assay [5] and in assay [6] was “inactive” throughout. Further, the Potency entry in [7], in assay [8], in [9], in assay [10], in [11] and in assay [12] was “inactive” each time. Besides, the Potency result in [13], in [14], in [15], in [16], in assay [17] and in assay [18] was “inactive” throughout. Also, the Potency result in assay [19] and in [20] was “inactive” throughout.

As to `CCCCNc1ccc(C(=O)OCCOCCOCCOCCOCCOCCOCCOCCOCCOC)cc1`, the Potency result in [1], in [2], in assay [3], in assay [4], in assay [5] and in [6] was “inactive” throughout. The Potency entry in assay [7], in assay [8], in assay [9], in assay [10], in [11] and in assay [12] was “inactive” in each case. The Potency result in [13], in [14], in assay [15], in assay [16], in assay [17] and in [18] was “inactive” each time. Also, the Potency entry in assay [19] was “inactive”.

For `NC(=O)n1c(O)c(C(=O)c2cccs2)c2cc(Cl)ccc21`, the Potency result in [1], in assay [2], in assay [3], in assay [4], in [5] and in assay [6] was “inactive” each time. Besides, the Potency result in assay [7], in assay [8], in assay [9], in assay [10], in assay [11] and in [12] was “inactive” each time. Further, the Potency entry in assay [13], in [14], in assay [15], in assay [16], in assay [17] and in assay [18] was “inactive” in each case. Also, the Potency result in assay [19] and in [20] was “inactive” in each case.

For the compound `CCCCCCCCCCCCCCCC(=O)O`, the Potency entry in [1], in [2], in assay [3], in assay [4], in [5] and in assay [6] was “inactive” throughout. In addition, the Potency entry in assay [7], in assay [8], in [9], in assay [10], in assay [11] and in [12] was “inactive” each time. The Potency result in assay [13], in [14], in assay [15], in assay [16], in assay [17] and in assay [18] was “inactive” each time. Further, the Potency result in assay [19] and in [20] was “inactive” throughout.

For the compound `CCCN(CCC)S(=O)(=O)c1ccc(C(=O)O)cc1`, the Potency result in assay [1], in assay [2], in [3], in assay [4], in [5] and in assay [6] was “inactive” throughout. The Potency entry in [7], in assay [8], in assay [9], in assay [10], in [11] and in assay [12] was “inactive” each time. The Potency entry in [13], in assay [14], in assay [15], in [16], in assay [17] and in assay [18] was “inactive” each time. Moreover, the Potency entry in assay [19] and in assay [20] was “inactive” each time.

On to `COc1ccccc1N1CCN(CCCCNC(=O)c2ccc(-c3ccc(C(C)=O)cc3)cc2)CC1`, for which the Potency entry in assay [1], in assay [2], in assay [3], in assay [4], in assay [5] and in [6] was “inactive” in each case. Besides, the Potency entry in assay [7], in assay [9], in assay [10], in [11], in [12] and in assay [13] was “inactive” in each case. The Potency entry in assay [14], in assay [15], in assay [16], in [17], in assay [18] and in assay [19] was “inactive” in each case. Further, in assay [20], the Potency entry is “inactive”. Moreover, the Potency in assay [8] was 14.1 µM (active).

For the compound `CCN(CC)CCNC(=O)c1cc(Br)c(N)cc1OC`, the Potency result in assay [1], in [2], in assay [3], in [4], in [5] and in [6] was “inactive” in each case. For the same compound, the Potency result in assay [7], in [8], in assay [9], in assay [10], in [11] and in assay [12] was “inactive” throughout. The Potency entry in [13], in assay [14], in assay [15], in [16], in assay [17] and in assay [18] was “inactive” throughout. Besides, the Potency result in [19] and in assay [20] was “inactive” in each case.

On to `NC(=O)c1ccccc1O`, for which the Potency entry in [1], in assay [2], in assay [3], in [4], in [5] and in [6] was “inactive” throughout. Besides, the Potency entry in assay [7], in assay [8], in [9], in [10], in assay [11] and in assay [12] was “inactive” throughout. Also, the Potency entry in assay [13], in assay [14], in assay [15], in assay [16], in assay [17] and in assay [18] was “inactive” in each case. The Potency result in assay [19] and in assay [20] was “inactive” in each case.

For `Cc1ccc(O)c([C@H](CCN(C(C)C)C(C)C)c2ccccc2)c1`, the Potency is 1.2 µM (active) in [1]; 6.01 µM (active) in [2]; 2.51 µM (active) in assay [3]; 3.98 µM (active) in assay [4]; 8.91 µM (active) in assay [5]; 1.51 µM (active) in [6]. Also, the Potency in [7] is 7.94 µM (active); in [8], 1 µM (active); in [9], 7.94 µM (active); in [10] it was 2 µM (active); in [11] it was 4.47 µM (active); in [12], 2.24 µM (active). Moreover, the Potency is 2.82 µM (active) in [13]; 3.16 µM (active) in assay [14]; 4.78 µM (active) in [15]; 3.16 µM (active) in [16]; 4.47 µM (active) in assay [17]; 3.55 µM (active) in assay [18]. Further, the results for the Potency in [19] and in assay [20] were 3.98 µM (active) and 2.24 µM (active), respectively.
